MEP2 TOR yeast: alters MEP2-GFP fluorescence in TOR pathway yeast screen; S. cerevisiae MEP2-GFP strain, flow cytometry GFP, 3 h; 100% = DMSO control level; GFP response vs DMSO, % at 10 µM; hit rate 0.51% among 330,000; AID 2016;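 active = GFP response versus DMSO above a set limit, roughly screen mean plus 3 SD, cut at about 180% in these data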;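 note: median GFP fluorescence of the barcode-gated MEP2-GFP cells per well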
AGP1 TOR yeast: alters AGP1-GFP fluorescence in TOR pathway yeast screen; hit rate 0.02% among 320,000; GFP response vs DMSO, % at 10 µM; S. cerevisiae AGP1-GFP multiplex flow cytometry, 3 h; GFP as percent of DMSO wells;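 active = GFP response relative to DMSO above a set limit, near screen average plus 3 SD, cut at about 150% in these data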;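 note: median GFP channel fluorescence of the gated AGP1 strain per well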
CIT2 TOR yeast: yeast TOR pathway CIT2-GFP modulation; S. cerevisiae CIT2-GFP strain, flow cytometry, 3 h; 100 means same as DMSO wells; GFP response vs DMSO, % at 10 µM; hit rate 0.065% among 320,000; AID 2029;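 active = GFP response relative to DMSO above a set limit, near the screen mean plus 3 SD, cut at about 150% in these data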;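 note: ratio of well median GFP fluorescence to mean of DMSO wells on the plate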
DSG3 Ab inh: human desmoglein-3 autoantibody binding inhibition. binding (percent of control), % at 10 µM. DSG3-coupled beads, scFv-anti-DSG3-GFP binding, flow cytometry; active compounds read low. hit rate 0.48% among 310,000. P32926;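 active = binding more than 3 SD below its plate's average and above zero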;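 note: hits lower antibody fragment binding to DSG3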
Target sequence (P32926 whole entry, looked up, the tested form may be a part): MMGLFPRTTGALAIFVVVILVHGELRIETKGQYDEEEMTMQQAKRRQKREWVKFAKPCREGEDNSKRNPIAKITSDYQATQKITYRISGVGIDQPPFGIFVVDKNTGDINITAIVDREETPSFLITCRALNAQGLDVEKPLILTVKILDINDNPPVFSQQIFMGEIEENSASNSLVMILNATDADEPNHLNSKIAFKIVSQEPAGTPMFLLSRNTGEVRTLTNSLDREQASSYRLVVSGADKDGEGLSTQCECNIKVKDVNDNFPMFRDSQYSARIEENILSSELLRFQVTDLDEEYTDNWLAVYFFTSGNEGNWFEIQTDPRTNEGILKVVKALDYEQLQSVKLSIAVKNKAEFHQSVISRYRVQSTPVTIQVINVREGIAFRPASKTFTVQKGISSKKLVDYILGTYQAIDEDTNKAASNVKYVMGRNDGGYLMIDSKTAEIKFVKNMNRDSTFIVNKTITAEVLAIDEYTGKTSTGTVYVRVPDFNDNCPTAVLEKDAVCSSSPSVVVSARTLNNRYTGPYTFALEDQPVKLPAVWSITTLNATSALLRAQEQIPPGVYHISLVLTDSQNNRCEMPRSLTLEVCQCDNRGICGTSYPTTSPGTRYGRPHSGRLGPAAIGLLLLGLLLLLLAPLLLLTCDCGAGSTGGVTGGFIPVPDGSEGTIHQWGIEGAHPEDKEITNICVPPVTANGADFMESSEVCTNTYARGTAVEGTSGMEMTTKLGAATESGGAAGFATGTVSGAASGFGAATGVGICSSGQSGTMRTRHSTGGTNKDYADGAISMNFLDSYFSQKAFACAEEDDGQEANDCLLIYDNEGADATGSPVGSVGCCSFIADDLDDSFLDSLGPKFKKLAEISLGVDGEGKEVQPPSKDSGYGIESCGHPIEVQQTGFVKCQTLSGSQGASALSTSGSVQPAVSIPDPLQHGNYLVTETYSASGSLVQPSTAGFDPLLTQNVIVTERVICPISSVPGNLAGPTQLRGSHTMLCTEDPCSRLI
LAP4-GFP MLPCN: yeast TOR pathway LAP4-GFP modulation. S. cerevisiae LAP4-GFP multiplex, flow cytometry GFP, 3 h; median GFP as percent of DMSO wells. AID 2023. GFP response vs DMSO, % at 10 µM. hit rate 0.34% among 320,000;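 active = GFP response vs DMSO above a set limit, about the screen mean plus 3 SD, cut at about 150% in these data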
RPL19A TOR yeast: yeast TOR pathway RPL19A-GFP modulation; S. cerevisiae RPL19A-GFP strain, flow cytometry, 3 h; active compounds read low; percent response vs DMSO, % at 10 µM; hit rate 0.3% among 330,000;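 active = percent response vs DMSO below 50%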;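 note: median channel GFP fluorescence of the barcoded RPL19A-GFP strain; ratio of sample median GFP to plate DMSO average so 100% = DMSO; lower means less RPL19A-GFP as with rapamycin TOR inhibition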
LAP4 cherry2: yeast LAP4-GFP modulation, second cherry pick. hit rate 20% among 590. GFP response vs DMSO, % at 10 µM. S. cerevisiae LAP4-GFP strain, flow cytometry GFP, 3 h. shares compounds with LAP4-GFP MLPCN;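 active = GFP signal as percent of the solvent control above about 150%, meaning raised reporter expression, limit read from the data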;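 note: ratio of well median GFP fluorescence to plate DMSO mean so 100% = DMSO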
MEP2-GFP pick2: second confirmation of modulators of TOR reporter MEP2-GFP in yeast | hit rate 10% among 590 | S. cerevisiae MEP2-GFP strain, flow cytometry GFP, 3 h | GFP response vs DMSO, % at 10 µM | shares compounds with LAP4-GFP MLPCN;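 active = GFP signal above 150% of the solvent control wells, that is a rise of more than half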;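 note: median channel GFP fluorescence of all gated yeast cells per well; ratio of median GFP to plate DMSO average so 100% = DMSO level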
RPL19A GFP CP2: second confirmation of modulators of TOR reporter RPL19A-GFP in yeast | shares compounds with LAP4-GFP MLPCN | S. cerevisiae RPL19A-GFP strain, flow cytometry GFP, 3 h; active compounds read low; 100% means same as DMSO wells | GFP response vs DMSO, % at 10 µM | hit rate 3% among 590 | AID 2623;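 active = under 65% GFP response relative to DMSO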;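 note: median GFP channel fluorescence per well over the all cells gate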
CIT2 GFP CP2: reconfirmed modulator of CIT2-GFP TOR reporter in yeast; shares compounds with LAP4-GFP MLPCN; S. cerevisiae CIT2-GFP strain, flow cytometry GFP, 3 h; DMSO control wells read 100%; GFP response vs DMSO, % at 10 µM; hit rate 8% among 590;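 active = GFP response vs DMSO above about 150%, limit read from the data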;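 note: median green fluorescence per well over all gated yeast cells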
AGP1 GFP CP2: reconfirmed modulator of AGP1-GFP TOR reporter in yeast. percent response vs DMSO, % at 10 µM. S. cerevisiae AGP1-GFP strain, flow cytometry GFP, 3 h. 590 tested, under 10 active. shares compounds with LAP4-GFP MLPCN;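 active = over 150 percent of DMSO response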;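 note: median GFP channel fluorescence over all cells without mother daughter split; sample median GFP divided by mean DMSO control so 100% equals DMSO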
s288c autofluor: counter-screen for compound autofluorescence in yeast s288c cells | shares compounds with LAP4-GFP MLPCN | S. cerevisiae s288c, 520 nm autofluorescence, flow cytometry, 3 h; active compounds read high; zero means same as solvent-only cells | AID 2757 | 610 tested, under 10 active | fluorescence change (kMESF span) at 33 µM;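 active = fluorescence span over the dose series, or activity score, above about 33, limit read from the data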
s288c autofl DR: TOR screen hit shows autofluorescence in yeast s288c; shares compounds with LAP4-GFP MLPCN; S. cerevisiae s288c parental, compound autofluorescence, flow cytometry, 3 h; fluorescence change (span) at 33 µM; 110 tested, under 10 active; AID 488829;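 active = fluorescence change span, or the activity score built from it, above 25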
TORC1 bypass gr: stops wildtype yeast growth while TORC1 bypass cells still grow; AID 504456; growth rating (0-3) at 30 µM; 120 tested, under 10 active; shares compounds with LAP4-GFP MLPCN; S. cerevisiae BY4741 spot growth rating, 48-72 h; active compounds read low;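 active = growth rating at most 1 for wild type yeast while the TORC1 bypass strain still grows fully, rated 3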
The depositor's hits bear a star; ? = inconclusive; nt = no result given; [ ] = dose if it differs, or a comment. Rows were chosen to be rich in hits. Some 1.2% of all compounds tested hit in one or more screens of this group.

SMILES	MEP2 TOR yeast	AGP1 TOR yeast	CIT2 TOR yeast	DSG3 Ab inh	LAP4-GFP MLPCN	RPL19A TOR yeast	s288c autofluor	others
CC(C)c1cc(-c2cc(C(=O)NCc3ccccc3)on2)nc(NCC2CC2)n1	92	80	63	99	144	91	nt	LAP4 cherry2=117;MEP2-GFP pick2=103;RPL19A GFP CP2=96;CIT2 GFP CP2=109;AGP1 GFP CP2=100
CCCCC(=O)NNC(=S)NC(=O)c1ccc(C)cc1	114	129	111	107	193*	96	1.1	s288c autofl DR=0.89;TORC1 bypass gr=3
Cc1ccc(C(OC(=O)c2ccco2)C(=O)NC(C)(C)C)cc1 (configuration not stated)	112	100	103	117	101	107	nt
COC(CNC(=O)c1ccc2c3c(onc13)-c1ccccc1C2=O)OC	91	66	90	112	230*	72	5.3
CC(=O)Oc1ccc(N2C(=O)C3C4C=CC(O4)C3C2=O)cc1 (configuration not stated)	98	100	100	101	118	98	0.1
CCn1ncc(/C=N\NC(=O)c2ccc3c(c2)c(C)c(C)n3Cc2ccccc2)c1C	?	?	?	105	?	?	nt
CCN(CC)CC(=O)NCc1cc(-c2ccc(OC)cc2)no1	101	115	117	nt	98	109	nt
CCn1c(C)nnc1SCC(=O)Nc1ccc(OC)cc1	nt	nt	nt	97	nt	nt	nt
CN1CCSc2ccc(C(=O)NCc3ccccc3F)cc21	106	91	90	102	121	100	nt
COc1cc(/C=C2\SC(N3CCC(C)CC3)=NC2=O)ccc1O	108	95	100	90	86	108	nt
CC(=O)N(C(C)=O)c1ncnc2c1c(-c1ccc(Cl)cc1)nn2C(C)(C)C	93	97	90	101	96	95	-0.2	LAP4 cherry2=96;MEP2-GFP pick2=100;RPL19A GFP CP2=98;CIT2 GFP CP2=94;AGP1 GFP CP2=92
Cc1ccc(C)n1NC(=O)c1ccccc1	99	95	92	102	96	97	nt
CN(C)CCCNC(=O)C[C@H]1C[C@H](C(=O)N2CCOCC2)[C@@]2(C)c3[nH]c4ccc(Cl)cc4c3CCN2C1=O	nt	nt	nt	109	nt	nt	nt
COCCN(C(=O)CCC(=O)Nc1ccccn1)C(C(=O)NCCC(C)C)c1ccc(F)cc1 (configuration not stated)	109	99	102	nt	95	105	nt
CN1CCN(CCC(=O)Nc2cccc(Br)c2)CC1	82	111	104	105	99	91	nt
COc1ccc(N2CC(C(=O)Nc3nnc(SCC(=O)N4CCOCC4)s3)CC2=O)cc1 (configuration not stated)	131	118	110	nt	157*	89	nt	LAP4 cherry2=105;MEP2-GFP pick2=112;RPL19A GFP CP2=101;CIT2 GFP CP2=104;AGP1 GFP CP2=103
C=CCN1CCN(C(=O)c2ccc3c(c2)OCO3)CC1	108	109	157*	?	96	100	nt	LAP4 cherry2=104;MEP2-GFP pick2=103;RPL19A GFP CP2=97;CIT2 GFP CP2=100;AGP1 GFP CP2=103
O=C1/C(=C/c2ccccc2)SC(=S)N1C1CCS(=O)(=O)C1 (configuration not stated)	100	112	106	109	118	102	nt
COc1cc(SSc2cc(OC)cc([N+](=O)[O-])c2N)c(N)c([N+](=O)[O-])c1	83	88	108	101	236*	58	1
Cc1ccc(S(=O)(=O)N2CCCC2C(=O)NCc2ccncc2)cc1 (configuration not stated)	112	110	161*	92	100	98	0	LAP4 cherry2=102;MEP2-GFP pick2=113;RPL19A GFP CP2=100;CIT2 GFP CP2=107;AGP1 GFP CP2=100
CCc1ccc2c(c1)/C(=C/C(=O)c1cccs1)C(=O)N2	95	80	76	nt	169*	81	0.11
CCCCOc1ccc(C(=O)NNC(=S)NC(=O)CC)cc1	117	95	77	100	299*	89	1.4	LAP4 cherry2=331*;MEP2-GFP pick2=155*;RPL19A GFP CP2=105;CIT2 GFP CP2=167*;AGP1 GFP CP2=108
COc1ccc(C(=O)/C=C2\C(=O)Nc3ccc(Br)cc32)cc1	nt	nt	nt	88	nt	nt	nt
COc1ccc(N=Cc2nc(-c3ccccc3)oc2OC(=O)c2ccccc2)cc1	99	88	100	90	74	106	-0.31
C/C(=N\OC(=O)c1ccc(Cl)cc1)c1sc(-c2ccccc2)nc1C	90	90	84	99	98	92	nt
O=C(COc1c(Br)cc(Br)c2cccnc12)N1CCc2ccccc2C1	106	85	102	97	157*	98	1
Cc1ccccc1[C@@]1(C)ON(c2ccccc2C(F)(F)F)C1=O	83	84	91	100	100	88	-0.2	LAP4 cherry2=125;MEP2-GFP pick2=106;RPL19A GFP CP2=104;CIT2 GFP CP2=113;AGP1 GFP CP2=101
CCOC(=O)CNC(=O)c1cc(OC)cc(OC)c1	98	97	99	91	101	96	nt
Clc1cc2cccnc2c2ncccc12	109	93	83	94	168*	95	nt	LAP4 cherry2=131;MEP2-GFP pick2=108;RPL19A GFP CP2=95;CIT2 GFP CP2=95;AGP1 GFP CP2=89
Cc1cc(Br)c2c(c1)/C(=C/C(=O)c1cccs1)C(=O)N2	90	87	nt	102	112	82	-0.2
